# Screening data from PubChem BioAssay.
# The sample as a whole holds a higher share of hits than the screen did.
# nsP2pro inh = inhibitors of chikungunya virus nsP2 protease; 1.1% of 31,000 active; Potency, µM (highest dose often 24.9 µM), for inactives: at the top dose activity change, negative = inhibition, hits mostly inhibitors; Q8JUX6; FRET peptide cleavage, nsP2pro, fluorescence 1 h; AID 1964107; further: nearly all actives have a fitted effect of over 60% in size
# Target sequence (Q8JUX6 whole entry, looked up): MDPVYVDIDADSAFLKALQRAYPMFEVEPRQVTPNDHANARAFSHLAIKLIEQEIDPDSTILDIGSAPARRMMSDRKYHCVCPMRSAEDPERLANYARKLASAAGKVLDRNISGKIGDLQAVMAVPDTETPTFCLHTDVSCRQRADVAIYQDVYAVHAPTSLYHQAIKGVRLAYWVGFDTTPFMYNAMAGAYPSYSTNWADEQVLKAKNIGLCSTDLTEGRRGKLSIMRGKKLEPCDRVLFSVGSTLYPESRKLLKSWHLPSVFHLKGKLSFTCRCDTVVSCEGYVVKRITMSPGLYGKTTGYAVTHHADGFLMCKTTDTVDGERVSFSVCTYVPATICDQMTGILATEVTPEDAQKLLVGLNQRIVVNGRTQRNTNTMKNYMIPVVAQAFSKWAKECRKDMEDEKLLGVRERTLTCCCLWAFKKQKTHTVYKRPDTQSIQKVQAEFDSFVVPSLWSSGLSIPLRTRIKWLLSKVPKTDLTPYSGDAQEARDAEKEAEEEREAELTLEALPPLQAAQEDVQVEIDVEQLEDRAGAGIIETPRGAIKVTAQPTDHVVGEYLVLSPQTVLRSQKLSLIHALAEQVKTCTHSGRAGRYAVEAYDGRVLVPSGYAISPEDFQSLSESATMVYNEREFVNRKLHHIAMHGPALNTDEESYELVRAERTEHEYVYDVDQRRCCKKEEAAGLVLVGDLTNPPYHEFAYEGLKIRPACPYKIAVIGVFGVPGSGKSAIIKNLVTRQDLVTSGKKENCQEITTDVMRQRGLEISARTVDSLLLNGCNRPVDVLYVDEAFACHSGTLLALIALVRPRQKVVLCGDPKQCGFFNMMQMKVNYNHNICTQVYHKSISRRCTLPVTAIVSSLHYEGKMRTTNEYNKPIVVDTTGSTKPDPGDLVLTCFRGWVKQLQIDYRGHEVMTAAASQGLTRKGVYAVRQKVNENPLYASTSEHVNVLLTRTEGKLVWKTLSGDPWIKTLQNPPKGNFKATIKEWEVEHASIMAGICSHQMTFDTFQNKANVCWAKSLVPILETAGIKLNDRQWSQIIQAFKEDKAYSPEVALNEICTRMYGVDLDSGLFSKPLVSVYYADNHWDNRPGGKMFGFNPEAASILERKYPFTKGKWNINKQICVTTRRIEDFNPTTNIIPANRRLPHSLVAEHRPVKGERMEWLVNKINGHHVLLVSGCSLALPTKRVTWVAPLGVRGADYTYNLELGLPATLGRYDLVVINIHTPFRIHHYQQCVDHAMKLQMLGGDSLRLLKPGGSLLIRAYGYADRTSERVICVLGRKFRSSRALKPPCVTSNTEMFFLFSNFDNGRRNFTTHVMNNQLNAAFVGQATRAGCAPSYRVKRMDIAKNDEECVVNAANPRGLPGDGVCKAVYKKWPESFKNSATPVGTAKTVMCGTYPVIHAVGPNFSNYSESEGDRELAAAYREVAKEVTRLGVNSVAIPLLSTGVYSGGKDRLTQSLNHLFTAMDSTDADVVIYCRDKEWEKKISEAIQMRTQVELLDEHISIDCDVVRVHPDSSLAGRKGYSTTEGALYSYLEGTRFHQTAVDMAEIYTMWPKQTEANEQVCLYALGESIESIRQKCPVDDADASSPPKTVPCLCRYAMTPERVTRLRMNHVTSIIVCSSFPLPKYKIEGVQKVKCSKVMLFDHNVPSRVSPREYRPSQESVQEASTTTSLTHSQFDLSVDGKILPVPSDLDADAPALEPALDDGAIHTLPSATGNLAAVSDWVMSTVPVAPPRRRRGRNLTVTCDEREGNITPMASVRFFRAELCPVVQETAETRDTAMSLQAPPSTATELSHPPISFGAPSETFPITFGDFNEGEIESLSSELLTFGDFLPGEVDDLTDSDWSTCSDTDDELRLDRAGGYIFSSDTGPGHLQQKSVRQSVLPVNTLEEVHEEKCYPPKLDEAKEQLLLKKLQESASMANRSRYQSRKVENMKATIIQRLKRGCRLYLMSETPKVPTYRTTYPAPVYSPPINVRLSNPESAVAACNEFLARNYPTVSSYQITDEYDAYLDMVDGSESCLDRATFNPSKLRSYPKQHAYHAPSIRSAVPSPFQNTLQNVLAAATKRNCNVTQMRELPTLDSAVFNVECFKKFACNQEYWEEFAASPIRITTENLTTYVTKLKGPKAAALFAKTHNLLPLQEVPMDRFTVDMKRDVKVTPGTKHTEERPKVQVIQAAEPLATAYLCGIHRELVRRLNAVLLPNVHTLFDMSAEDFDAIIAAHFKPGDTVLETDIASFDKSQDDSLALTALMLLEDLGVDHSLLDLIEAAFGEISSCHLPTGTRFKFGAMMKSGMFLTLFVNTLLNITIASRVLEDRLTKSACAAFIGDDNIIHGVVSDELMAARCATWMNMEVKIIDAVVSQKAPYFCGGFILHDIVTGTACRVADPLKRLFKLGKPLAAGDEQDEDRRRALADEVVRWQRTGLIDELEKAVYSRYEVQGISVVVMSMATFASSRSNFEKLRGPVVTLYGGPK
#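 Purified recombinant nsP2pro (150 nM final) in 10 mM Tris-HCl pH 8.0 with 0.01% Tween 20 was preincubated 15 min at room temperature with compound (7 concentrations, up to 25 uM). FRET peptide 2 substrate (2.5 uM final) was then added; fluorescence was read after 1 h.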
# nsP2 cell sec = inhibits CHIKV nsP2 protease in cells. shares compounds with nsP2pro inh. cell-based CHIKV nsP2 protease reporter assay. Potency, µM (series often up to 51.1 µM), for inactives: top-dose activity change, negative = inhibition, hits mostly inhibitors. 10% of 450 active. AID 1964100; further: nearly all actives have a fitted effect of over 70% in size
# CHIKV NSP2 FL = inhibits full-length CHIKV NSP2 enzyme | shares compounds with nsP2pro inh | Full-length CHIKV NSP2 protease enzymatic counterscreen | Potency, µM (top dose mostly 50.7 µM), for the others: at the top dose activity change, negative = inhibition, hits mostly inhibitors | 39% of 410 active; further: nearly all actives have a fitted effect of over 65% in size
# Furin counter = selectivity counter-screen for CHIKV nsP2 protease inhibitors: human furin | AID 1964102 | Recombinant human furin enzymatic counterscreen, fluorogenic substrate | Potency, µM (titrated, usually from 50.6 µM), inactives show at the top dose activity change, negative = inhibition, most hits filed as inhibitors | 6% of 410 active | shares compounds with nsP2pro inh
# NS23 peptide cs = nsP2pro inhibition on native NS2/3 peptide substrate; 34% of 410 active; shares compounds with nsP2pro inh; Purified CHIKV nsP2 protease, endogenous NS2/3 peptide cleavage; Potency, µM (titrated, usually from 51 µM), inactives show at the highest dose activity change, negative = inhibition, hits mostly inhibitors; further: nearly all actives have a fitted effect of over 55% in size
# Papain counter = selectivity counter-screen for CHIKV nsP2 protease inhibitors: papain; shares compounds with nsP2pro inh; purified papain protease activity, enzymatic inhibition; Potency, µM (doses to about 51 µM), for the others: at the highest dose activity change, negative = inhibition, actives largely listed as inhibitors; 5% of 410 active
# nsP2pro conf qHTS = confirmation of CHIKV nsP2 protease inhibitors; shares compounds with nsP2pro inh; CHIKV nsP2 protease enzymatic activity, qHTS; Potency, µM (series often up to 25.5 µM), inactives show at the highest dose activity change, negative = inhibition, usual class: inhibitors; 43% of 410 active; AID 1964105; further: nearly all actives have a fitted effect of over 75% in size
# HCV NS3 counter = selectivity counter-screen for CHIKV nsP2 protease inhibitors: HCV NS3/4A. 20% of 410 active. shares compounds with nsP2pro inh. Potency, µM (top dose mostly 50.9 µM), most hits filed as inhibitors. HCV NS3/4A protease biochemical counterscreen; further: nearly all actives have a fitted effect of over 55% in size
# An asterisk follows results filed as active; i = inactive; u = inconclusive; ! = not active in a repeat; [ ] = dose if it differs, or a comment. The call rests on the fitted dose curve. On the % scale 0 is the no-effect control and ±100 the full control effect; potency means the concentration at half of the fitted maximal effect.
SMILES,nsP2pro inh,others
COC(=O)[C@]12CCC(C)(C)C[C@H]1[C@H]1C(=O)C=C3[C@@]4(C)C=C(C#N)C(=O)C(C)(C)[C@@H]4CC[C@@]3(C)[C@]1(C)CC2,u,nsP2 cell sec=u;CHIKV NSP2 FL=u;Furin counter=-3%;NS23 peptide cs=u;Papain counter=u;nsP2pro conf qHTS=u;HCV NS3 counter=i
Cc1ccc(OCCn2c(CCNC(=O)c3cccc(Cl)c3)nc3ccccc32)cc1,i,
O=C(Nc1ccc2nc(SCC(=O)N3CCc4ccccc43)sc2c1)c1cccc(Cl)c1,-16%,
FC(F)(F)c1ccccc1-c1nc(NCc2ccccc2)c2ccccc2n1,i,
CCCCC[C@H](O)/C=C/[C@@H]1[C@@H](C/C=C/CCCC(=O)O)[C@@H](O)C[C@H]1O,10%,
Cc1csc(CNc2ncnc3ccc(-c4ccc(C(=O)O)o4)cc23)n1,-11%,
Cc1cccc(-c2noc([C@@H]3Cc4nc[nH]c4CN3C(=O)NC3CCCCC3)n2)c1,0.63µM*,nsP2 cell sec=51%;CHIKV NSP2 FL=5.3µM*;Furin counter=-3%;NS23 peptide cs=7.5µM*;Papain counter=-12%;nsP2pro conf qHTS=2.1µM*;HCV NS3 counter=i
Cc1ccc(CN2CC[C@H](c3nnc(-c4ccco4)o3)C2)o1,2%[39.2 µM],
O=S(=O)(NCCSc1nnnn1-c1ccccc1)c1ccc(F)cc1,3%,
O=S(=O)(Nc1nccs1)c1ccc(NCc2cccc(F)c2O)cc1,i,
COC(=O)[C@H](O)[C@H]1C(C)(C)[C@H](OC(C)=O)[C@@]2(O)C(=O)[C@]1(C)C1CC[C@]3(C)C(CC(=O)O[C@H]3c3ccoc3)[C@]13O[C@@H]32 (some centres undefined),u,nsP2 cell sec=0%[17.6 µM];CHIKV NSP2 FL=u;Furin counter=-4%[17.3 µM];NS23 peptide cs=4%[17.2 µM];Papain counter=-8%[17.2 µM];nsP2pro conf qHTS=-14%[8.62 µM];HCV NS3 counter=u
Cc1ccc(OCC(=O)N2CCN(CCc3ccncc3)CC2)cc1C,-16%,
O=C1CCCC2=C1C(c1[nH]ncc1Cl)N=C(Nc1nc3cc(Cl)ccc3o1)N2 (centres undefined),-1%,
CCCCOc1ccc(OCCCN2CCOCC2)cc1,12%,
O=C(c1n[nH]c2ccccc12)N1CCCC1c1nc(CCOCC2CCOCC2)no1 (centres undefined),i,
Cc1ccc(OCCn2c(CCNC(=O)c3ccccc3N)nc3ccccc32)cc1,4.5µM*,nsP2 cell sec=138%;CHIKV NSP2 FL=0.52µM*;Furin counter=21µM*;NS23 peptide cs=1.6µM*;Papain counter=-23%;nsP2pro conf qHTS=1µM*;HCV NS3 counter=0.52µM*
C=CCNC1=C2C[C@@H](C)C[C@H](OC)[C@H](O)[C@@H](C)/C=C(\C)[C@H](OC(N)=O)[C@@H](OC)/C=C\C=C(/C)C(=O)NC(=CC1=O)C2=O,-23%,
O=C(O)C(c1ccc2c(c1)OCCO2)N1CCCN(c2ncccn2)CC1 (centres undefined),-4%,
Cc1nc(-c2ccco2)cc([C@H]2CN3CC[C@H]2C[C@@H]3CNC(=O)NC2CCCCC2)n1,8.9µM*,nsP2 cell sec=31%;CHIKV NSP2 FL=13µM*;Furin counter=u;NS23 peptide cs=17µM*;Papain counter=-8%;nsP2pro conf qHTS=13µM*;HCV NS3 counter=8.4µM*
O=C(O)c1ccc(-n2cccc2/C=C2\SC(=O)N(Cc3cccc(Cl)c3)C2=O)cc1,i,
N#CC1=C2SCN(C3CCCCC3)CN2C(=O)CC1c1ccc(F)cc1 (centres undefined),u,nsP2 cell sec=u;CHIKV NSP2 FL=-2%;Furin counter=-7%;NS23 peptide cs=1.8µM*;Papain counter=-13%;nsP2pro conf qHTS=13µM*;HCV NS3 counter=i
Cc1ccc(OCCn2c(CCNC(=O)c3cc([N+](=O)[O-])ccc3[N+](=O)[O-])nc3ccccc32)cc1,i,
COc1ccc(F)cc1-c1cc(NC(=O)[C@@H]2CCCNC2)ncc1Cl,42%,
COc1ccc(C(=O)Nc2nc(-c3ccccc3)cs2)c(NS(=O)(=O)c2ccc(C)cc2)c1,-2%,
NC(=O)C1CCN(c2ncc(-c3ccc4c(c3)OCO4)s2)CC1,-5%,
SMILES,nsP2pro inh,others
COCCCOc1ccnc(CS(=O)c2nc3ccccc3[nH]2)c1C (centres undefined),-19%,
CCC1(N2CCN(C(=O)Nc3cc(C)ccc3OC)CC2)CCN(C(=O)C(C)C)C1 (centres undefined),i,
COc1cccc(C(=O)Nc2ccc(-c3ccc(OC)nn3)cc2)c1,-2%,
CC(=O)Nc1ccc(CN2CC(Oc3ccc4c(c3)OCO4)C2)cc1,2%,
CN(C)c1ccc(-c2nc3ccccc3s2)cc1,i,
O=C1Cc2cc(S(=O)(=O)N3CCN(c4ccc(CO)cc4)CC3)ccc2N1,i,
C=C1C(=O)OC2/C=C(\CO)CC/C=C(\C=O)C(OC)C(OC(=O)C(C)CC)C12 (centres undefined),0%[10 µM],
Cc1ccc(CNC(=O)c2nc(SCc3ccc(F)cc3)ncc2Cl)cc1,-3%,
COc1cccc(-c2ccc(CN3CCCC(NC(=O)c4ccc(Cl)cc4)C3)cc2)c1 (centres undefined),1%,
CC1=CC2=C(C)C(=O)[C@](C)(O)[C@H](O)C2=CO1,u,nsP2 cell sec=8%;CHIKV NSP2 FL=-12%;Furin counter=-8%;NS23 peptide cs=-11%;Papain counter=2%;nsP2pro conf qHTS=-14%;HCV NS3 counter=i
Oc1cc2c(cc1CN1CCN(c3ncccn3)CC1)OCO2,10µM*,nsP2 cell sec=-29%;CHIKV NSP2 FL=u;Furin counter=-4%;NS23 peptide cs=16µM*;Papain counter=-3%;nsP2pro conf qHTS=7.1µM*;HCV NS3 counter=u
COc1ccc(CN2CCCC3(C2)CN(C)C(=O)O3)cc1C(=O)O (centres undefined),-5%,
Cc1cc(C)cc(NC(=O)N2CCC(CCc3nc(C4CCOCC4)no3)CC2)c1,-10%,
CN[C@@H]1[C@H](O[C@H]2[C@H](O[C@@H]3[C@@H](O)[C@H](O)[C@@H](N=C(N)N)[C@H](O)[C@H]3NC(=N)N)O[C@@H](C)[C@]2(O)CO)O[C@@H](CO)[C@H](O)[C@H]1O,3%,
COC(=O)c1c(NC(=O)C(C)N2C(=O)c3ccccc3C2=O)sc2c1C(C(=O)OC)CC2 (centres undefined),u,nsP2 cell sec=u;CHIKV NSP2 FL=u;Furin counter=-9%;NS23 peptide cs=5.8µM*;Papain counter=-9%;nsP2pro conf qHTS=3.6µM*;HCV NS3 counter=i
O=C(NCc1nc(-c2ncccn2)no1)c1csc(-c2cccs2)n1,-5%,
N[C@@H](CO)C(=O)Nc1ccc(Cl)cc1C(=O)c1ccc[nH]1,-4%,
CCOc1ccc(CCNC(=O)c2cc3sccc3n2CCN(C)C)cc1OCC,-5%,
CC(CCc1ccc(O)cc1)NCC(O)c1ccc(O)cc1 (centres undefined),1%,
COC(=O)c1c(NC(=O)/C(C#N)=C/c2ccc(OC)cc2)sc2c1C(C(=O)OC)CC2 (centres undefined),-8%,
COc1cccc(CCC(=O)N2CCCC(CN3CCCC3)CC2)c1 (centres undefined),-9%,
CN1CCN(c2nc3c(c(=O)[nH]2)CCN(Cc2cccnc2)CC3)CC1,i,
